This is part of a sample that, as a whole, favours compounds with a hit. Of some 83,000 tested, about 20% had one in any assay.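 Testing used 96-well plates and a 48-hour single-concentration exposure. Example: -40 means 40% of the starting cells died.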 Calls of active or inactive are those of the source. How the source made its calls: active means growth percent below 10; inactive means the rest.
Legend:
Test in all cases: NCI-60 one-dose screen, 48 h (100 = growth as untreated, 0 = no growth, -100 = all killed)
Settings in all cases: 10 µM unless noted
NCI-H23 lung = test system: NCI-H23 lung
NCI-H226 lung = test system: NCI-H226 lung
NCI-H322M lung = test system: NCI-H322M lung
HOP-62 NSCLC = test system: HOP-62 NSCLC
NCI-H460 lung = test system: NCI-H460 lung
NCI-H522 lung = test system: NCI-H522 lung
A549/ATCC NSCLC = test system: A549/ATCC NSCLC
786-0 renal = test system: 786-0 renal
COLO 205 colon = test system: COLO 205 colon
DU-145 prostate = test system: DU-145 prostate
MALME-3M melanoma = test system: MALME-3M melanoma
MDA-MB-231 breast = test system: MDA-MB-231 breast
RXF 393 renal = test system: RXF 393 renal
SF-268 CNS = test system: SF-268 CNS
SF-295 CNS = test system: SF-295 CNS
SF-539 CNS = test system: SF-539 CNS
UACC-257 melanoma = test system: UACC-257 melanoma
M14 melanoma = test system: M14 melanoma
K-562 leukemia = test system: K-562 leukemia

Measured: growth

CNC(=O)c1c(NC(=O)c2cccc(C(F)(F)F)c2)sc2c1CCC(=O)C2
active: NCI-H23 lung -1.79% | NCI-H226 lung 1.92% | NCI-H522 lung -28.3% | COLO 205 colon -31.7% | MALME-3M melanoma -28.9% | MDA-MB-231 breast -41.2% | RXF 393 renal -18.9% | SF-295 CNS -10.4% | SF-539 CNS -30% | UACC-257 melanoma -11% | M14 melanoma -10.9%
inactive: NCI-H322M lung 15.4% | HOP-62 NSCLC 13.6% | NCI-H460 lung 10% | A549/ATCC NSCLC 13.6% | 786-0 renal 13.3% | DU-145 prostate 23.9% | SF-268 CNS 21.7%

Clc1cc2nc(-c3ccccc3)c(-c3ccccc3)nc2cc1Cl
inactive: NCI-H23 lung 79.6% | NCI-H226 lung 89.7% | NCI-H322M lung 106% | HOP-62 NSCLC 89.9% | NCI-H460 lung 94.8% | NCI-H522 lung 86.1% | A549/ATCC NSCLC 100% | 786-0 renal 103% | COLO 205 colon 115% | DU-145 prostate 103% | MALME-3M melanoma 85.8% | MDA-MB-231 breast 88% | RXF 393 renal 110% | SF-268 CNS 105% | SF-295 CNS 98.7% | SF-539 CNS 97.3% | UACC-257 melanoma 111% | M14 melanoma 85.9%

CSc1ccc(/C=C2\C=C(CC(=O)NCc3ccc(C(=O)c4ccccc4)cc3)c3cc(F)ccc32)cc1
inactive: NCI-H322M lung 39.4% | MALME-3M melanoma 49.3% | UACC-257 melanoma 55.2%
active: NCI-H23 lung -23.2% | NCI-H226 lung -40.8% | HOP-62 NSCLC -7.82% | NCI-H460 lung -43.7% | NCI-H522 lung -38.5% | A549/ATCC NSCLC -0.932% | 786-0 renal -25.7% | COLO 205 colon -75.6% | DU-145 prostate -34.3% | MDA-MB-231 breast -7.54% | RXF 393 renal -34.1% | SF-268 CNS 1.28% | SF-295 CNS -20.2% | SF-539 CNS -36.2% | M14 melanoma -33.2%

C=C(c1ccc(C(=O)NCCCn2ccnc2)cc1)c1cc2c(cc1C)C(C)(C)CCC2(C)C
active: 786-0 renal -17% | MALME-3M melanoma -1.54% | SF-295 CNS -29.6% | SF-539 CNS 2.41% | M14 melanoma -76.4%
inactive: NCI-H23 lung 44% | NCI-H226 lung 72.3% | NCI-H322M lung 42.8% | HOP-62 NSCLC 18% | NCI-H460 lung 13.9% | NCI-H522 lung 10.2% | A549/ATCC NSCLC 40.3% | COLO 205 colon 10.3% | DU-145 prostate 34% | MDA-MB-231 breast 28.7% | RXF 393 renal 35.8% | SF-268 CNS 38.5% | UACC-257 melanoma 99.2%

COc1ccccc1/C=C/C(=O)CCC(=O)O
inactive: NCI-H23 lung 106% | NCI-H226 lung 104% | NCI-H322M lung 101% | HOP-62 NSCLC 96.2% | NCI-H460 lung 111% | NCI-H522 lung 103% | A549/ATCC NSCLC 108% | 786-0 renal 96.7% | COLO 205 colon 120% | DU-145 prostate 108% | MALME-3M melanoma 101% | MDA-MB-231 breast 114% | RXF 393 renal 127% | SF-268 CNS 111% | SF-295 CNS 105% | SF-539 CNS 97.5% | UACC-257 melanoma 115% | M14 melanoma 99.8%

CC1(C)CN(CCNc2nccc(-c3c(-c4cccc(O)c4)nc4sccn34)n2)S(=O)(=O)N1
inactive: NCI-H23 lung 70% | NCI-H226 lung 87.5% | NCI-H322M lung 54.2% | HOP-62 NSCLC 89.1% | NCI-H460 lung 50.6% | NCI-H522 lung 65.1% | A549/ATCC NSCLC 117% | 786-0 renal 50.6% | DU-145 prostate 67.9% | MDA-MB-231 breast 53.8% | RXF 393 renal 57.1% | SF-268 CNS 84% | SF-295 CNS 92.9% | SF-539 CNS 87.2% | UACC-257 melanoma 46.8%
active: MALME-3M melanoma 5.36% | M14 melanoma -1.68%

S=C(S)Oc1cccc2cccnc12
inactive: NCI-H23 lung 106% | NCI-H226 lung 102% | NCI-H322M lung 95.2% | HOP-62 NSCLC 110% | NCI-H460 lung 107% | NCI-H522 lung 88.9% | A549/ATCC NSCLC 98.5% | 786-0 renal 103% | DU-145 prostate 105% | K-562 leukemia 90.8% | MALME-3M melanoma 90.9% | MDA-MB-231 breast 111% | RXF 393 renal 119% | SF-268 CNS 109% | SF-295 CNS 110% | SF-539 CNS 118% | UACC-257 melanoma 108% | M14 melanoma 105%

CCOC(=O)c1ccc2c(c1)nc(-c1ccc(Cl)cc1)n2-c1cc(C(C)(C)C)[nH]n1
inactive: NCI-H23 lung 44.5% | NCI-H226 lung 29.5% | NCI-H322M lung 64.1% | HOP-62 NSCLC 39.3% | NCI-H460 lung 23.1% | NCI-H522 lung 26.1% | A549/ATCC NSCLC 39.9% | 786-0 renal 14.1% | COLO 205 colon 34.7% | DU-145 prostate 53.4% | MALME-3M melanoma 33.5% | MDA-MB-231 breast 54.1% | RXF 393 renal 21.4% | SF-268 CNS 44.8% | SF-295 CNS 16.9% | SF-539 CNS 11.3% | UACC-257 melanoma 73.2%
active: M14 melanoma 9.36%

COc1ccccc1CNCCCN1C(=O)c2ccc3c4c(ccc(c24)C1=O)C(=O)N(CCCCNCCCN)C3=O
active: NCI-H23 lung -41.7% | NCI-H322M lung 5.96% | NCI-H460 lung -38.5% | NCI-H522 lung -78.4% | COLO 205 colon -83.7% | DU-145 prostate -72.6% | MALME-3M melanoma -95.6% | MDA-MB-231 breast 9.1% | RXF 393 renal -4.56% | SF-268 CNS 2.12% | SF-539 CNS -61.1% | UACC-257 melanoma -95% | M14 melanoma -49.3%
inactive: NCI-H226 lung 62.6% | HOP-62 NSCLC 40.1% | A549/ATCC NSCLC 33% | 786-0 renal 40% | SF-295 CNS 54.8%

CCOC(=O)C(Cc1ccccc1)n1c(O)c(/C=N/c2ncc(Cc3ccc(Cl)cc3Cl)s2)sc1=S (centres undefined)
inactive: NCI-H23 lung 11% | NCI-H226 lung 15.5% | NCI-H322M lung 15.7% | 786-0 renal 17.9% | DU-145 prostate 26.2% | SF-268 CNS 24.4% | SF-539 CNS 15% | M14 melanoma 10.8%
active: HOP-62 NSCLC 8.75% | NCI-H460 lung 2.04% | NCI-H522 lung -23.2% | A549/ATCC NSCLC 4.36% | K-562 leukemia 2.17% | MALME-3M melanoma -9.77% | MDA-MB-231 breast -18.2% | RXF 393 renal 2.54% | SF-295 CNS -4.55% | UACC-257 melanoma -17.9%
